# The list is not random: actives were taken first. Their share in the collection is about 1.2%.
# RGS4 inhibitor: Inhibitors of Regulator of G Protein Signaling (RGS) 4: qHTS | Regulator of G-protein signaling 4 (Homo sapiens), P49798 | Transcreener GDP fluorescence polarization, RGS4-accelerated GTP hydrolysis | Potency, µM (highest dose often 114 µM), actives largely listed as inhibitors | 390,000 compounds, 0.039% hits | AID 504845, 2011; also: nearly all actives have a fitted effect of over 75% in size
#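 MLSMR compounds (23 nl, pin-transferred) preincubated 10 min at room temperature with a 500nM (2x) first reagent, then RGS4 at 900nM (2x) plus Transcreener GDP mix added; fluorescence polarization (620/688 nm) read before and after 90 min at 30 °C.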
# PGK inhibitor: qHTS Assay to Find Inhibitors of Phosphoglycerate Kinase; Potency, µM (series often up to 57.5 µM), most hits filed as inhibitors; 380,000 compounds, 0.043% hits; PGK/GAPDH coupled, Kinase-Glo luminescence, 60 min; AID 602233, 2012; also: nearly all actives have a fitted effect of over 60% in size
#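 Recombinant glycosomal PGK reaction used 1,3-bisphosphoglycerate generated in-well by GAPDH (100nM final) in 100mM TEA pH 7.6, 5mM MgCl2, 0.01% Tween-20. After 60 minutes at room temperature, ATP was read by Kinase-Glo Plus luminescence end-point.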
# KCNH2 3.1 inh: qHTS for Inhibitors of KCHN2 3.1: Mutant qHTS. Potassium voltage-gated channel subfamily H member 2, brain isoform KCNH2 3.1 (human). U2OS KCNH2 3.1, thallium flux FluxOr; hits give low values. activity change, % (tested at about 1.8 µM). 340,000 compounds, 0.95% hits;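 active = maximum activity change below -70%; inconclusive = maximum activity change from -70% to -50%; inactive = maximum activity change above -50%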;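 also: thallium influx rate constant from kinetic fluorescence after stimulation buffer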
#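 Thallium flux via FluxOr fluorescence (Red40 quencher, 45 min loading) in U2OS cells virally expressing the KCNH2 3.1 isoform (1.77 x 10^8 /mL virus, overnight at 37 C). Rate constants from 2-min kinetic reads post-stimulation, normalised to positive and negative controls.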
# GCN5L2 inh: qHTS Assay for Inhibitors of GCN5L2 | Histone acetyltransferase KAT2A (Homo sapiens), Q92830 | 390,000 compounds, 0.21% hits | Potency, µM (doses to about 58.9 µM), hits mostly inhibitors | GCN5L2 HAT assay, ThioGlo1 CoA-SH fluorescence
#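 Compounds, pin-transferred from DMSO stocks, meet 20nM GCN5L2 for 15 min before the reaction begins with H3(1-25) peptide (75uM) and acetyl-CoA (70uM). Thiol-reactive ThioGlo1 reports CoA release over 20 min at room temperature.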
# Pin1 inhibitor: qHTS Assay to Find Inhibitors of Pin1 | Peptidyl-prolyl cis-trans isomerase NIMA-interacting 1 (Homo sapiens), Q13526 | Pin1 FP peptide displacement, HiFluor488, 10 min | Potency, µM (doses to about 115 µM), hits mostly inhibitors | 390,000 compounds, 0.009% hits | AID 504891, 2011; active = well fitted inhibition curve with a large enough effect in the polarisation, with a control signal flat, not every such curve was filed as active; inconclusive = small, poorly fitted or top-dose-only effect, or effect the other way, or a change in a side signal; inactive = no such curve, though single readings can be large or run the other way; the % refers to the polarisation
# hERG WT inh: qHTS for Inhibitors of KCHN2 3.1: Wildtype qHTS; activity change, % at 1.84 µM; 340,000 compounds, 0.37% hits; Voltage-gated inwardly rectifying potassium channel KCNH2 (Homo sapiens), Q12809; U2OS, BacMam KCNH2, thallium flux FluxOr; hits give low values;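 active = maximum activity change below -70%; inconclusive = maximum activity change between -70% and -50%; inactive = maximum activity change above -50%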
# Target sequence (Q12809 whole entry, looked up): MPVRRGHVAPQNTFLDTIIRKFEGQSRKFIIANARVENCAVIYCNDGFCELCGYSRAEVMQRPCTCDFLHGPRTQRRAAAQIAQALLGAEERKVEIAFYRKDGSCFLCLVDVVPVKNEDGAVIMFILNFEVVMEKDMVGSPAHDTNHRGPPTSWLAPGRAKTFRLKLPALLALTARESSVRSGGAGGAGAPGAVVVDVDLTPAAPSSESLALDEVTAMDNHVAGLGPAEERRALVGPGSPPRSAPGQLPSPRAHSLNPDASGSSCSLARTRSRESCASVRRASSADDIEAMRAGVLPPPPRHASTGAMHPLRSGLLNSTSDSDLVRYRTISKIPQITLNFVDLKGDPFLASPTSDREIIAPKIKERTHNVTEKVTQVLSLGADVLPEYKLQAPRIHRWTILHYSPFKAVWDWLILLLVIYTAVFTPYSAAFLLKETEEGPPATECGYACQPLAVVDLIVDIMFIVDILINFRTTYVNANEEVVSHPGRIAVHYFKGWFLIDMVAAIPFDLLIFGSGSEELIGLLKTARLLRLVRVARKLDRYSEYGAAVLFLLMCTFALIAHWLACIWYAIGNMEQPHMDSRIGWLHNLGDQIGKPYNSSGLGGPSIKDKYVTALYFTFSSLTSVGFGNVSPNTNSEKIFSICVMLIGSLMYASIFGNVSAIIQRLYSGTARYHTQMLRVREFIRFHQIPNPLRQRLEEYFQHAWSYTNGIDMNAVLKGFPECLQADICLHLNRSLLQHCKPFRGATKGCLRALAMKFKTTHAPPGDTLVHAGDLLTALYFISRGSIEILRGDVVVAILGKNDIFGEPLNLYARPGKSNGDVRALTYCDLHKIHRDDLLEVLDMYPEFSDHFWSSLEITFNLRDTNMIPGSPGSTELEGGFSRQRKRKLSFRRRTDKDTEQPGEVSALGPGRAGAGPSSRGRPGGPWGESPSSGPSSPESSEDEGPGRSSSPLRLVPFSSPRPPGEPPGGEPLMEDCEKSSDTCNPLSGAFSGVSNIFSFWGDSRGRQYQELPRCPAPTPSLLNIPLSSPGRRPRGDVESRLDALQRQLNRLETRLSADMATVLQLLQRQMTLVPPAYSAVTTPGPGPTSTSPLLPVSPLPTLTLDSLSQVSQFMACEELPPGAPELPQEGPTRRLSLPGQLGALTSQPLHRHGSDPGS
#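 U2OS cells transduced with wild-type KCNH2 virus are loaded with FluxOr dye for 45 min, and thallium flux is measured in kinetic reads before and after stimulation buffer. Rate constants are normalized to DMSO controls.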
# Hits are given with their value; i = inactive; ? = inconclusive; nt = no result given; ! = not confirmed by another sample; [ ] = remark or other dose. Unless noted, calls follow the shape of the dose curve; as a rule, active = well fitted curve in the direction sought with a large enough effect; inconclusive = small, poorly fitted or top-dose-only effect, or another doubt; inactive = no such curve, though single readings can be large; an effect the other way counts as inactive or inconclusive.
SMILES,RGS4 inhibitor,PGK inhibitor,KCNH2 3.1 inh,GCN5L2 inh,Pin1 inhibitor,hERG WT inh
O=C(CN1CCC(C(=O)c2ccc(F)cc2)CC1)Nc1ccccc1,i,i,i,i,i,i
Cc1ccc(C)c(S(=O)(=O)N2CCN(C(C(=O)Nc3ccc(F)cc3)c3ccccc3)CC2)c1 (configuration not stated),i,i,-86,i,i,i
CC(C)C[C@@H](COc1ccccc1)N1CCN(CCc2ccccc2)CCC1=O,i,i,-95.7,i,i,i
CCOc1ccc(CNc2ccc3c(c2)ncn3C(C)(C)C)cc1,i,i,-110,i,i,i
CCOC(=O)c1ccc(NC(=O)CC(=O)Nc2ccc3nc4n(c(=O)c3c2)CCCCC4)cc1,i,i,nt,i,i,nt
CN(Cc1ccccc1)C(=O)c1ccc2c(c1)N(Cc1ccc(Cl)cc1)C(=O)c1ccccc1S2=O (configuration not stated),i,i,nt,i,i,nt
CC1CN(C(=O)CN2C(=O)NC3(CCCCCC3)C2=O)CC(C)O1 (configuration not stated),i,i,-89.9,i,i,i
Cc1cc(Br)ccc1NC(=O)CNC(=O)CN(C)Cc1nc2ccccc2c(=O)[nH]1,i,i,-98.8,i,i,i
CCc1ccc(-c2nc(CN3CCC(C(=O)NCc4ccc(F)cc4)CC3)c(C)o2)cc1,i,i,-107.1,i,i,?
Cc1ccc2c(c1)N(C(=O)CCC(=O)NCCCN1CCC(Cc3ccccc3)CC1)CCO2,i,i,-116,i,i,i
O=C(CSc1n[nH]c(-c2ccccn2)n1)Nc1cccc(Cl)c1,i,i,-70,i,i,i
Nn1c(-c2ccccn2)nnc1-c1ccccn1,i,i,i,i,i,i
O=S1(=O)C2CC3OC2(CC3c2ccc(F)cc2)CN1Cc1ccc(Cl)cc1 (configuration not stated),i,nt,nt,nt,i,nt
COC(=O)CCC(=O)OC1(C)C(=O)C2=CN(Cc3ccc(OC)cc3)C(c3ccc(OC)cc3)=CC2=C(Br)C1=O (configuration not stated),?,i,i,nt,?,i
COc1cc(NC(=O)Cn2nc(C(F)(F)F)c3c2CCC3)cc(OC)c1OC,i,i,nt,i,i,nt
c1ccc2c3c([nH]c2c1)[C@@H]1[C@H]2CC[C@H]([C@H]4CCCN[C@H]42)N1CC3,nt,nt,nt,i,nt,nt
CC(C)(C)CN1CCNC(=O)C1CC(=O)NCCc1cnn(-c2ccccc2)c1 (configuration not stated),i,i,i,i,i,i
COc1ccc(C(=O)C2CCN(C(=O)c3ccc(OC)cc3)CC2)cc1,i,i,-84,i,?,i
O=[N+]([O-])c1cc(C(F)(F)F)ccc1NC1CCN(Cc2ccccc2)C1 (configuration not stated),i,i,-90.8,i,i,-80.3
CC(C)(CS(=O)(=O)[O-])NC(=O)CC[N+](C)(C)CCO,i[11.4 µM],2.2µM,i,i,nt,i
COC(=O)c1sccc1S(=O)(=O)N(CC(=O)NCc1ccc(F)cc1)c1ccccc1,i,i,nt,i,i,nt
Cc1ccc(C(=O)Nc2ccnc(-c3cccnc3)n2)cc1,i,i,-109.3,i,i,i
FC(F)(F)c1ccccc1-c1nccc(NCc2ccccc2)n1,nt,nt,nt,i,nt,nt
CC/C(=N/NC(=O)c1ccc(Br)cc1)c1ccc(OCCN2CCOCC2)cc1,i,i,i,i,i,i
COC(=O)C(Cc1c[nH]c2ccccc12)NC(=O)COc1ccc(Cl)cc1Cl (configuration not stated),i,i,nt,i,i,nt
SMILES,RGS4 inhibitor,PGK inhibitor,KCNH2 3.1 inh,GCN5L2 inh,Pin1 inhibitor,hERG WT inh
COCCn1c(SCC(=O)Nc2ccc(Cl)c(S(=O)(=O)N(C)C)c2)nc2ccccc21,i,i,i,i,i,-117.6
COCC1CCN(C(=O)c2oc3c(F)cccc3c2C)C1 (configuration not stated),i,i,i,i,i,i
CN(C)CCNc1oc(-c2ccc(COc3ccc(Cl)cc3)o2)nc1C#N,i,i,nt,i,?,nt
Cc1ccc(NC(=O)c2cc3ccccn3n2)cc1F,i,i,nt,i,i,nt
CC(C)CCN(Cc1ccco1)C(=O)Cn1ncc2c([nH]c3ccccc32)c1=O,i,i,nt,i,?,nt
CN1CCN(c2cccc(Nc3nn4c(=O)c5ccc(C(F)(F)F)cc5nc4s3)c2)CC1,nt,nt,nt,nt,i,nt
CCOC(=O)/C(C#N)=C1/C=CN(c2ccccc2)C=N1,i,i,i,i,i,i
COc1ccc(N2CC(NC(=O)/C=C\c3ccccc3)CC2=O)cc1OC (configuration not stated),i,i,nt,i,i,nt
Cc1cc(OCC(=O)Nc2ccc(CN3CCCCC3)cc2)ccc1Cl,i,i,-86,i,i,i
Nc1nc(NCCc2ccccc2)c2[nH]cnc2n1,i,nt,nt,nt,i,nt
O=C(O)c1cccc(NS(=O)(=O)c2ccc(S(=O)(=O)N3CCOCC3)cc2)c1,i,i,i,i,i,i
C=C[C@@]1(C)CC(=O)[C@@]2(O)[C@@]3(C)[C@@H](O)CCC(C)(C)[C@@H]3[C@H](OC(=O)CCN(C)C)[C@H](OC(C)=O)[C@@]2(C)O1,8.4µM,nt,nt,i[0.501 µM],nt,nt
COc1ccc(C(C)=O)cc1CSc1nnc(Nc2ccccc2C)s1,i,i,-116.9,i,i,i
COC(=O)c1ccc(Nc2nnc(-c3ccc(C)c(S(=O)(=O)N4CCN(C)CC4)c3)c3ccccc23)cc1,i,i,nt,i,i,nt
CCOc1ccc(NC(=O)CC2C(=O)N(c3cccc(C)c3)C(=O)N2CCC2=CCCCC2)cc1 (configuration not stated),i,i,nt,i,i,nt
O=S(=O)(Nc1nccs1)c1ccc(NS(=O)(=O)c2c(F)cc(F)c(Cl)c2F)cc1,i,i,i,i,i,-105
COc1ccc(C#Cc2c[nH]c(=O)c3cncnc23)cc1OC,i,nt,nt,nt,?,nt
COc1cc2ncnc(NCCCN3CCOCC3)c2cc1OC,i,i,-79,i,i,i
Cc1ccc(-n2sc3ccccc3c2=O)cc1S(=O)(=O)N1CCCCC1,i,i,i,2.2µM,i,i
Cc1cccc(Cn2c(=O)n(CCCC(=O)NCc3ccccc3Cl)c(=O)c3ccccc32)c1,i,i,nt,i,i,nt
Clc1nssc1=Nc1nncs1,i,i,i,2.2µM,i,i
CN(C)CCCNC(=O)/C(=C/c1ccc(-c2ccc([N+](=O)[O-])cc2)o1)NC(=O)c1ccccc1,i,i,-99,i,i,?
O=[N+]([O-])c1ccc(CN2CCN(Cc3c[nH]c4ccccc34)CC2)cc1,i,i,-77,i,i,i
O=S(=O)(c1ccccc1C(F)(F)F)N1CCN(c2nc(-c3ccccc3)nc3ccccc23)CC1,i,nt,nt,nt,i,nt
O=C(CN1CCN(S(=O)(=O)c2ccc(Br)cc2)CC1)N/N=C/c1ccc(Br)s1,i,i,-76,i,i,i

# Assay outcomes from PubChem.
